# Reference: the supplement of paper PMC8728848
# About 410 targets per protein were measured; listed, in parts, are those with the strongest signals and a random draw of the rest.
# B1: LBL-152 (Laetiporus bicolor), B0D650 (protein)
# chain: MSNEYNPPLGIAFRLCGLASDRVLFSRVSPSPEVFHHPKSEVYPDQWFVAIPGSGQNAGCYAIKSKNTGKVLFSRMSPDPRVGHIDGDGKYPDNWFKFEAGSGKYAGYFRLRAVASDTVLVSRTSTGTDTQVINYPATSAKYDDQYFTILFDHHHHHH
# What was measured:
# Assay in all cases: glycan array binding signal (z-score within array); higher = stronger binding
# Conditions in all cases: glycan notation: IUPAC condensed, linker removed
# [1] = biological target: Gal(b1-4)GlcNAc(b1-3)Gal(b1-4)GlcNAc(b1-3)Gal(b1-4)GlcNAc(b1-3)Gal(b1-4)GlcNAc(b1-2)Man(a1-3)[Gal(b1-4)GlcNAc(b1-3)Gal(b1-4)GlcNAc(b1-3)Gal(b1-4)GlcNAc(b1-3)Gal(b1-4)GlcNAc(b1-2)Man(a1-6)]Man(b1-4)GlcNAc(b1-4)GlcNAc
# Summary of the method: (§1)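 Arrays were curated from the Consortium for Functional Glycomics database, 3228 in total, and kept only where the protein sequence was available. Binding is expressed as a within-array Z-score. This score was averaged across arrays of the same protein sequence at different concentrations or buffers and across linkers, and negative values can be read as non-binding.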
# [2] = biological target: Gal(b1-4)GlcNAc(b1-3)Gal(b1-4)GlcNAc(b1-3)Gal(b1-4)GlcNAc(b1-3)Gal(b1-4)GlcNAc(b1-2)Man(a1-3)[Gal(b1-4)GlcNAc(b1-3)Gal(b1-4)GlcNAc(b1-3)Gal(b1-4)GlcNAc(b1-3)Gal(b1-4)GlcNAc(b1-2)Man(a1-6)]Man(b1-4)GlcNAc(b1-4)[Fuc(a1-6)]GlcNAc
# Summary of the method: as §1
# [3] = biological target: Gal(b1-4)GlcNAc(b1-3)Gal(b1-4)GlcNAc(b1-3)Gal(b1-4)GlcNAc(b1-3)Gal(b1-4)GlcNAc(b1-2)[Gal(b1-4)GlcNAc(b1-3)Gal(b1-4)GlcNAc(b1-3)Gal(b1-4)GlcNAc(b1-3)Gal(b1-4)GlcNAc(b1-6)]Man(a1-6)[Gal(b1-4)GlcNAc(b1-3)Gal(b1-4)GlcNAc(b1-3)Gal(b1-4)GlcNAc(b1-3)Gal(b1-4)GlcNAc(b1-2)Man(a1-3)]Man(b1-4)GlcNAc(b1-4)[Fuc(a1-6)]GlcNAc
# Summary of the method: as §1
# [4] = biological target: Gal(b1-4)GlcNAc(b1-3)Gal(b1-4)GlcNAc(b1-3)Gal(b1-4)GlcNAc(b1-3)Gal(b1-4)GlcNAc(b1-3)Gal(b1-4)GlcNAc(b1-2)Man(a1-3)[Gal(b1-4)GlcNAc(b1-3)Gal(b1-4)GlcNAc(b1-3)Gal(b1-4)GlcNAc(b1-3)Gal(b1-4)GlcNAc(b1-3)Gal(b1-4)GlcNAc(b1-2)Man(a1-6)]Man(b1-4)GlcNAc(b1-4)GlcNAc
# Summary of the method: as §1
# [5] = biological target: Gal(b1-4)GlcNAc(b1-3)Gal(b1-4)GlcNAc(b1-3)Gal(b1-4)GlcNAc(b1-3)Gal(b1-4)GlcNAc(b1-3)Gal(b1-4)GlcNAc(b1-2)Man(a1-3)[Gal(b1-4)GlcNAc(b1-3)Gal(b1-4)GlcNAc(b1-3)Gal(b1-4)GlcNAc(b1-3)Gal(b1-4)GlcNAc(b1-3)Gal(b1-4)GlcNAc(b1-2)Man(a1-6)]Man(b1-4)GlcNAc(b1-4)[Fuc(a1-6)]GlcNAc
# Summary of the method: as §1
# [6] = biological target: Gal(b1-4)GlcNAc(b1-3)Gal(b1-4)GlcNAc(b1-3)Gal(b1-4)GlcNAc(b1-3)Gal(b1-4)GlcNAc(b1-3)Gal(b1-4)GlcNAc(b1-2)[Gal(b1-4)GlcNAc(b1-3)Gal(b1-4)GlcNAc(b1-3)Gal(b1-4)GlcNAc(b1-3)Gal(b1-4)GlcNAc(b1-3)Gal(b1-4)GlcNAc(b1-6)]Man(a1-6)[Gal(b1-4)GlcNAc(b1-3)Gal(b1-4)GlcNAc(b1-3)Gal(b1-4)GlcNAc(b1-3)Gal(b1-4)GlcNAc(b1-3)Gal(b1-4)GlcNAc(b1-2)Man(a1-3)]Man(b1-4)GlcNAc(b1-4)[Fuc(a1-6)]GlcNAc
# Summary of the method: as §1
# [7] = biological target: Gal(b1-4)GlcNAc(b1-3)Gal(b1-4)GlcNAc(b1-3)Gal(b1-4)GlcNAc(b1-3)Gal(b1-4)GlcNAc(b1-3)Gal(b1-4)GlcNAc(b1-3)Gal(b1-4)GlcNAc(b1-2)Man(a1-3)[Gal(b1-4)GlcNAc(b1-3)Gal(b1-4)GlcNAc(b1-3)Gal(b1-4)GlcNAc(b1-3)Gal(b1-4)GlcNAc(b1-3)Gal(b1-4)GlcNAc(b1-3)Gal(b1-4)GlcNAc(b1-2)Man(a1-6)]Man(b1-4)GlcNAc(b1-4)GlcNAc
# Summary of the method: as §1
# Gal6S(b1-4)GlcNAc = biological target: Gal6S(b1-4)GlcNAc
# Summary of the method: as §1
# [8] = biological target: GalNAc(b1-3)Gal(a1-6)Gal(b1-4)Glc
# Summary of the method: as §1
# GalNAc3S(b1-4)GlcNAc3S = biological target: GalNAc3S(b1-4)GlcNAc3S
# Summary of the method: as §1
# GalNAc4S6S(b1-4)GlcNAc = biological target: GalNAc4S6S(b1-4)GlcNAc
# Summary of the method: as §1
# [9] = biological target: GlcNAc(a1-4)Gal(b1-4)GlcNAc(b1-3)Gal(b1-4)[Fuc(a1-3)]GlcNAc(b1-3)Gal(b1-4)[Fuc(a1-3)]GlcNAc
# Summary of the method: as §1
# [10] = biological target: GlcNAc(b1-2)Man(a1-3)[GlcNAc(b1-4)][GlcNAc(b1-2)Man(a1-6)]Man(b1-4)GlcNAc(b1-4)GlcNAc
# Summary of the method: as §1
# [11] = biological target: GlcNAc(b1-3)Gal(b1-4)GlcNAc(b1-3)Gal(b1-4)GlcNAc(b1-3)Gal(b1-4)GlcNAc(b1-3)Gal(b1-4)GlcNAc(b1-2)Man(a1-3)[GlcNAc(b1-3)Gal(b1-4)GlcNAc(b1-3)Gal(b1-4)GlcNAc(b1-3)Gal(b1-4)GlcNAc(b1-3)Gal(b1-4)GlcNAc(b1-2)Man(a1-6)]Man(b1-4)GlcNAc(b1-4)GlcNAc
# Summary of the method: as §1
# [12] = biological target: GlcNAc(b1-3)Gal(b1-4)GlcNAc(b1-3)Gal(b1-4)GlcNAc(b1-3)Gal(b1-4)GlcNAc(b1-3)Gal(b1-4)GlcNAc(b1-2)Man(a1-3)[GlcNAc(b1-3)Gal(b1-4)GlcNAc(b1-3)Gal(b1-4)GlcNAc(b1-3)Gal(b1-4)GlcNAc(b1-3)Gal(b1-4)GlcNAc(b1-2)Man(a1-6)]Man(b1-4)GlcNAc(b1-4)[Fuc(a1-6)]GlcNAc
# Summary of the method: as §1
# GlcNAc(b1-3)Man = biological target: GlcNAc(b1-3)Man
# Summary of the method: as §1
# [13] = biological target: GlcNAc6S(b1-3)Gal(b1-4)GlcNAc
# Summary of the method: as §1
# [14] = biological target: Neu5Ac(a2-3)Gal(b1-3)GalNAc(b1-3)Gal(a1-4)Gal(b1-4)Glc
# Summary of the method: as §1
# [15] = biological target: Neu5Ac(a2-3)Gal(b1-3)GalNAc(b1-4)[Neu5Ac(a2-8)Neu5Ac(a2-3)]Gal(b1-4)Glc
# Summary of the method: as §1
# [16] = biological target: Neu5Ac(a2-3)Gal(b1-3)[Fuc(a1-4)]GlcNAc(b1-3)Gal(b1-3)[Fuc(a1-4)]GlcNAc
# Summary of the method: as §1
# [17] = biological target: Neu5Ac(a2-3)Gal(b1-4)GlcNAc(b1-2)Man
# Summary of the method: as §1
# [18] = biological target: Neu5Ac(a2-3)Gal(b1-4)GlcNAc(b1-2)[Neu5Ac(a2-3)Gal(b1-4)GlcNAc(b1-4)]Man(a1-3)[GlcNAc(b1-4)][Neu5Ac(a2-3)Gal(b1-4)GlcNAc(b1-4)Man(a1-6)]Man(b1-4)GlcNAc(b1-4)GlcNAc
# Summary of the method: as §1
# [19] = biological target: Neu5Ac(a2-3)Gal(b1-4)GlcNAc(b1-3)Gal(b1-4)GlcNAc(b1-6)[Gal(b1-3)]GalNAc
# Summary of the method: as §1
# [20] = biological target: Neu5Ac(a2-3)Gal(b1-4)GlcNAc(b1-6)GalNAc
# Summary of the method: as §1
# [21] = biological target: Neu5Ac(a2-3)GalNAc(b1-4)GlcNAc
# Summary of the method: as §1
# [22] = biological target: Neu5Ac(a2-3)[GalNAc(b1-4)]Gal(b1-4)GlcNAc(b1-3)GalNAc
# Summary of the method: as §1
# [23] = biological target: Neu5Ac(a2-6)Gal(b1-4)GlcNAc(b1-3)Gal(b1-4)GlcNAc(b1-3)Gal(b1-4)GlcNAc(b1-2)Man(a1-3)[Neu5Ac(a2-6)Gal(b1-4)GlcNAc(b1-3)Gal(b1-4)GlcNAc(b1-3)Gal(b1-4)GlcNAc(b1-2)Man(a1-6)]GalNAc
# Summary of the method: as §1
# [24] = biological target: Neu5Ac(a2-6)Gal(b1-4)GlcNAc(b1-3)Gal(b1-4)GlcNAc(b1-6)[Gal(b1-3)]GalNAc
# Summary of the method: as §1
# [25] = biological target: Neu5Ac(a2-8)Neu5Ac(a2-3)Gal(b1-4)Glc
# Summary of the method: as §1
binder,measurement,setting,value
B1,glycan array binding signal (z-score),[1],5.39
same,glycan array binding signal (z-score),[2],8.72
same,glycan array binding signal (z-score),[3],6.24
same,glycan array binding signal (z-score),[4],10.6
same,glycan array binding signal (z-score),[5],9.73
same,glycan array binding signal (z-score),[6],7.26
same,glycan array binding signal (z-score),[7],5.94
same,glycan array binding signal (z-score),Gal6S(b1-4)GlcNAc,-0.151
same,glycan array binding signal (z-score),[8],-0.159
same,glycan array binding signal (z-score),GalNAc3S(b1-4)GlcNAc3S,-0.163
same,glycan array binding signal (z-score),GalNAc4S6S(b1-4)GlcNAc,-0.15
same,glycan array binding signal (z-score),[9],-0.147
same,glycan array binding signal (z-score),[10],-0.153
same,glycan array binding signal (z-score),[11],3.47
same,glycan array binding signal (z-score),[12],4.51
same,glycan array binding signal (z-score),GlcNAc(b1-3)Man,-0.156
same,glycan array binding signal (z-score),[13],-0.157
same,glycan array binding signal (z-score),[14],-0.15
same,glycan array binding signal (z-score),[15],-0.145
same,glycan array binding signal (z-score),[16],-0.147
same,glycan array binding signal (z-score),[17],-0.149
same,glycan array binding signal (z-score),[18],-0.16
same,glycan array binding signal (z-score),[19],-0.162
same,glycan array binding signal (z-score),[20],-0.16
same,glycan array binding signal (z-score),[21],-0.153
same,glycan array binding signal (z-score),[22],-0.151
same,glycan array binding signal (z-score),[23],-0.134
same,glycan array binding signal (z-score),[24],-0.154
same,glycan array binding signal (z-score),[25],-0.157
